Measured values: PubChem BioAssay (Tox21)
Values without a mark were called inactive. Inconclusive results are not listed. Entries that show only a call come without a potency. Calls of active or inactive are those of the source. Unless noted, calls follow the shape of the dose curve; as a rule, active = well fitted curve in the direction sought with a large enough effect in the repeat runs; inconclusive = weak or mixed curves; inactive = no such curve, though single readings can be large; an effect the other way counts as inactive or inconclusive.

How the values were obtained:
[1] = qHTS assay to identify small molecule antagonists of the estrogen related receptor (ERR) signaling pathway from Tox21 library - cell viability counter screen (AID 1224834); also: nearly all actives have a fitted effect of over 30% in size; also: potency is read from the fitted curve at half-maximal effect
Method in brief: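 Cytotoxicity of test substances is gauged in the same ERR cells used for the antagonist screen, after 17.5 h of compound treatment at 37 C, by CellTiter-Fluor fluorescence measured after 30 min.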

[2] = qHTS assay to identify small molecule agonists of the constitutive androstane receptor (CAR) signaling pathway - cell viability counter screen (AID 1224836); also: series mostly up to about 92 µM; nearly all actives have a fitted effect of over 45% in size
Method in brief: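 23 h treatment, 37 C, 5% CO2. Cell line: HepG2 stably expressing hCAR with a CYP2B6-2.2kb construct. Co-treatment: PK11195, 0.75 uM final. Read-out: CellTiter-Fluor fluorescence intensity.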

[3] = qHTS assay to identify small molecule antagonists of the constitutive androstane receptor (CAR) signaling pathway - cell viability counter screen (AID 1224837); also: series mostly up to about 92 µM; nearly all actives have a fitted effect of over 45% in size
Method in brief: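 Multiplexed cytotoxicity read-out for the CAR antagonist screen: double-stable HepG2-CYP2B6-hCAR cells co-treated with 50 nM CITCO (final) and compound over 15 concentrations, incubated 23 hr, then assessed by CellTiter-Fluor fluorescence.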

[4] = target: Nuclear receptor subfamily 1 group I member 3 (Homo sapiens) (UniProt Q14994); assay: qHTS assay to identify small molecule antagonists of the constitutive androstane receptor (CAR) signaling pathway (AID 1224838); also: nearly all actives have a fitted effect of over 40% in size
Chain of Nuclear receptor subfamily 1 group I member 3 (Homo sapiens) (Q14994 whole entry, looked up): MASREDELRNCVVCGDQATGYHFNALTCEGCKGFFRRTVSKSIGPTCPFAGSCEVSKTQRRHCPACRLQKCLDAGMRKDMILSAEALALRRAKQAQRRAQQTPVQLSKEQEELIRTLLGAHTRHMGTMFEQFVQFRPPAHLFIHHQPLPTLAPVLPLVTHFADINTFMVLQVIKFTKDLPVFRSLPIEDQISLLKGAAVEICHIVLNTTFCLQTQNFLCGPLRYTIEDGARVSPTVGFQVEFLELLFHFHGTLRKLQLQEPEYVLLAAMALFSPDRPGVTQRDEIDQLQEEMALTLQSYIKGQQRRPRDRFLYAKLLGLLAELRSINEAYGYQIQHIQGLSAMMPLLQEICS
Method in brief: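 Compounds were titrated across 15 concentrations onto HepG2 cells double-stably expressing hCAR and a CYP2B6-2.2kb reporter, together with 50 nM CITCO (final). After 24 h at 37 C, luciferase activity was measured by luminescence.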

[5] = target: Nuclear receptor subfamily 1 group I member 3 (Homo sapiens) (UniProt Q14994); assay: qHTS assay to identify small molecule agonists of the constitutive androstane receptor (CAR) signaling pathway (AID 1224839);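 also: HepG2 cells stably carrying human CAR and a CYP2B6 luciferase reporter; series mostly up to about 92 µM; nearly all actives have a fitted effect of over 15% in size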
Method in brief: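 Compounds tested at 15 concentrations on HepG2 cells stably harbouring hCAR and CYP2B6-2.2kb reporter constructs, co-treated with PK11195 (0.75 uM final), 24 h at 37 C; luminescent reporter signal quantified.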

[6] = target: Thyrotropin receptor (Homo sapiens) (UniProt P16473); assay: qHTS assay to identify small molecule agonists of the thyroid stimulating hormone receptor (TSHR) signaling pathway (AID 1224843; calls by dose curve; also: nearly all actives have a fitted effect of over 45% in size)
Chain of Thyrotropin receptor (Homo sapiens) (P16473 whole entry, looked up): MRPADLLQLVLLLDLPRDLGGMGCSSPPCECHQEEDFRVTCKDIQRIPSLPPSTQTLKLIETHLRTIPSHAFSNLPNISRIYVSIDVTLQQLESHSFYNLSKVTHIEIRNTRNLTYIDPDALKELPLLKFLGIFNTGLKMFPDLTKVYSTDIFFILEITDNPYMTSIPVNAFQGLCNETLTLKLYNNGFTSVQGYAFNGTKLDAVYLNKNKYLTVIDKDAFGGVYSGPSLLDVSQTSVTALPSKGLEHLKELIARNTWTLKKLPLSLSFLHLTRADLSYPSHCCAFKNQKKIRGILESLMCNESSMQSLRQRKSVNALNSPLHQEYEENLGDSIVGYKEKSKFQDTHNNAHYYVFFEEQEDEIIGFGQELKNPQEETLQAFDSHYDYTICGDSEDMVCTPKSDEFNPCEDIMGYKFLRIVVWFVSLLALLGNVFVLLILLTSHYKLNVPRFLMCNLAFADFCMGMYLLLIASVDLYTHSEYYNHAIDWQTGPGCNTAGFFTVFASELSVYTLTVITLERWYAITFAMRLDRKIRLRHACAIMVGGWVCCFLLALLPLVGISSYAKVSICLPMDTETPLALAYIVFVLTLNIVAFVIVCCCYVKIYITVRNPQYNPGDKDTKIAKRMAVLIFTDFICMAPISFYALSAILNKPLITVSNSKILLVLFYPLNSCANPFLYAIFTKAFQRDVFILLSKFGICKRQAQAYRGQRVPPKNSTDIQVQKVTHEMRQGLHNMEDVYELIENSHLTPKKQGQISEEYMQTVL
Method in brief: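 Screening of the Tox21 10K collection used HEK293 cells engineered with TSHR at 800 cells per well. After a 30-min room-temperature compound exposure, HTRF cAMP reagents were added and fluorescence recorded 1 h later.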

[7] = qHTS assay to identify small molecule agonists of H2AX (AID 1224845; active = well fitted activation curve with a large enough effect in the signal ratio in the repeat runs, not every such curve was filed as active; the % refers to the signal ratio)
Method in brief: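 Phospho-H2AX Ser139 measured by HTRF (ex 320 nm; em 665 and 620 nm) after 24 hr antibody incubation. Compounds, 15 concentrations, 0.76% DMSO, were applied to CHO-K1 cells for 3hr at 37C before lysis.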

[8] = qHTS assay to identify small molecule agonists of H2AX - cell viability counter screen (AID 1224847; calls by dose curve; also: top concentration of the series differs between compounds; nearly all actives have a fitted effect of over 30% in size)
Method in brief: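 Compounds tested at 15 concentrations were incubated 3 hr at 37C with wild-type CHO-K1 cells; cellular ATP-based luminescence (CellTiter-Glo) indicated viability.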

[9] = qHTS RealTime-Glo MT Cell Viability Assay in HEK293 cells - 32 hour (AID 1224868); also: nearly all actives have a fitted effect of over 50% in size; also: potency is read from the fitted curve at half-maximal effect
Method in brief: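 HEK293 cells were seeded at 600 cells/well together with NanoLuc luciferase and cell-permeant prosubstrate, preincubated 5 h at 37 C/5% CO2, then given compound in DMSO by pintool. Luminescence from viable-cell prosubstrate reduction was read repeatedly over 40 h.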

[10] = A CellTox Green Cytotoxicity Assay to monitor cytotoxicity in HEK293 cells - 0 hour (AID 1224869); also: nearly all actives have a fitted effect of over 50% in size
Method in brief: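 Cytotoxicity was tracked continuously in HEK293 cells by a DNA-binding dye excluded from viable cells. Compounds were transferred in DMSO 5 h after seeding; fluorescence was recorded at intervals up to 40 h.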

[11] = qHTS RealTime-Glo MT Cell Viability Assay in HepG2 cells - 40 hour (AID 1224870); also: nearly all actives have a fitted effect of over 50% in size
Method in brief: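 Real-time viability: cells seeded at 600 per well together with NanoLuc and cell-permeant prosubstrate, compounds added after 5 h incubation. Luminescence tracked at 0, 8, 16, 24, 32 and 40 h of exposure.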

[12] = qHTS assay to identify small molecule antagonists of the estrogen related receptor signaling pathway with the pleiotropic PPARgamma coactivator (PGC) from Tox21 10K library - cell viability counter screen (AID 1224840; active = well fitted cell-killing curve with a large enough effect in the repeat runs, not every such curve was filed as active; also: nearly all actives have a fitted effect of over 40% in size)
Method in brief: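 Step one, plate 2,000 PGC/ERR cells per well; step two, incubate 6 h at 37 C/5% CO2; step three, pin-transfer compounds; step four, incubate 17.5 h; step five, add CellTiter-Fluor and read fluorescence after 30 min.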

[13] = qHTS assay to identify small molecule agonists of the hypoxia (HIF-1) signaling pathway - cell viability counter screen (AID 1224844; calls by dose curve; also: nearly all actives have a fitted effect of over 50% in size)
Method in brief: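 Tox21 10K compounds were added to HRE-bla ME-180 cells (0.5% dialyzed FBS) and incubated 17 hrs at 37C; ATP-based CellTiter-Glo luminescence then reported cell viability in the same wells.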

[14] = qHTS RealTime-Glo MT Cell Viability Assay in HepG2 cells - 24 hour (AID 1224867); also: nearly all actives have a fitted effect of over 50% in size
Method in brief: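 HepG2 cells were seeded at 600 cells/well together with NanoLuc luciferase and a cell-permeant prosubstrate, preincubated 5 h at 37 C/5% CO2, then pin-dosed with compounds in DMSO. Nonlytic luminescence from viable cells was read at each time point.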

[15] = qHTS assay to identify small molecule agonists of the hypoxia (HIF-1) signaling pathway (AID 1224846; active = well fitted activation curve with a large enough effect in the signal ratio in the repeat runs, not every such curve was filed as active; the % refers to the signal ratio)
Method in brief: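 Steps: seed ME-180 HRE-bla cells (2,000/well, 0.5% dialyzed FBS); incubate 5 hrs at 37C; pin-transfer compounds or DMSO; incubate 17 hrs; add LiveBLAzer B/G substrate CCF4-AM; measure reporter activation by FRET.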

[16] = qHTS assay to identify small molecule antagonists of the estrogen related receptor signaling pathway with the pleiotropic PPARgamma coactivator (PGC) from Tox21 10K library (AID 1224841; call rule not given here; also: potency is read from the fitted curve at half-maximal effect)
Method in brief: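 Antagonism in this quantitative HTS is taken from loss of luciferase signal in PGC/ERR cells. Cells (2,000/well) are treated with compounds in DMSO after a 6 h settling period and read by One-Glo luminescence after 18 h.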

[17] = qHTS assay to identify small molecule agonists of the estrogen related receptor signaling pathway with the pleiotropic PPARgamma coactivator (PGC) from Tox21 10K library (AID 1224842); also: nearly all actives have a fitted effect of over 15% in size
Method in brief: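 Luminescence from One-Glo (30 min, room temperature) measured after PGC/ERR cells had 18 h at 37 C with pinned compound (23 nL in DMSO). Cells had been seeded at 2,000 per well and pre-incubated 6 h.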

[18] = qHTS assay to identify small molecule antagonists of the estrogen related receptor (ERR) signaling pathway from Tox21 library (AID 1224848); also: nearly all actives have a fitted effect of over 50% in size; also: potency is read from the fitted curve at half-maximal effect
Method in brief: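 Antagonist-mode screen of the Tox21 10K library in an NTP-provided ERR reporter cell line; 18 h compound exposure at 37 C, luminescence measured with ONE-Glo.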

[19] = qHTS assay to identify small molecule agonists of the estrogen related receptor (ERR) signaling pathway from Tox21 library (AID 1224849; calls by dose curve; also: nearly all actives have a fitted effect of over 15% in size)
Method in brief: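 Agonist signal is luciferase luminescence from an ERR reporter cell line treated 18 h at 37 C with DMSO-dissolved compounds, read 30 min after ONE-Glo addition at room temperature.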

[20] = target: Luciferin 4-monooxygenase (Photinus pyralis) (UniProt P08659); assay: qHTS assay to identify small molecule inhibitors of firefly luciferase (AID 1224835); also: series mostly up to about 120 µM; nearly all actives have a fitted effect of over 25% in size
Chain of Luciferin 4-monooxygenase (Photinus pyralis) (P08659 whole entry, looked up): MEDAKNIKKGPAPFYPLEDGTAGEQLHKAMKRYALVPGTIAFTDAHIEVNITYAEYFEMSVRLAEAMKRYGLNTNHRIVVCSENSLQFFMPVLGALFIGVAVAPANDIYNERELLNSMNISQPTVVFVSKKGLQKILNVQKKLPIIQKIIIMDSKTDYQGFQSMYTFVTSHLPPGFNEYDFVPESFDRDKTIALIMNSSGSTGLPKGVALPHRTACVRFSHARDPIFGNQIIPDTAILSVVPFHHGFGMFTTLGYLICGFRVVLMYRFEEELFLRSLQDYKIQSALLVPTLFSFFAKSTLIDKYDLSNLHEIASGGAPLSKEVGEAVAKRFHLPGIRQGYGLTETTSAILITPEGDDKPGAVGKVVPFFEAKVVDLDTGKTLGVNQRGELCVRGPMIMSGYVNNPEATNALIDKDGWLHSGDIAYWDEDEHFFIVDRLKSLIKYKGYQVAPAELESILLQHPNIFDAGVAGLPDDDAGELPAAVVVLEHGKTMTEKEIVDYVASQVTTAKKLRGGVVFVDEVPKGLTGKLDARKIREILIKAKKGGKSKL
Method in brief: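 Inhibition of purified Photinus luciferase is measured by luminescence. Substrate levels (D-luciferin, ATP) sit at their KM values. Each compound is tested in a concentration series.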

SMILES	Potency [1]	outcome [2]	outcome [3]	Potency [4]	Potency [5]	Potency [6]	Potency [7]	outcome [8]	Potency [9]	outcome [10]	Potency [11]	outcome [12]	Potency [13]	outcome [14]	outcome [15]	Potency [16]	Potency [17]	Potency [18]	outcome [19]	Potency [20]
C[C@@H]1C[C@H]2[C@@H]3C[C@H](F)C4=CC(=O)C(Cl)=C[C@]4(C)[C@@]3(F)[C@@H](O)C[C@]2(C)[C@@]1(O)C(=O)CO	inactive	inactive	inactive	inactive	inactive	inactive	inactive	inactive	inactive	inactive	inactive	–	–	–	–	–	–	–	–	–
CC(C)NNC(=O)c1ccncc1	inactive	inactive	inactive	–	–	inactive	inactive	inactive	inactive	inactive	inactive	inactive	inactive	inactive	–	–	–	–	–	–
O=C(O)c1cn(C2CC2)c2cc(N3CCNCC3)c(F)cc2c1=O	inactive	inactive	inactive	–	–	inactive	inactive	inactive	–	inactive	inactive	inactive	inactive	inactive	–	–	–	–	–	–
C=COC(=O)C(C)(CC)CCC(C)C (stereo not given)	inactive	inactive	inactive	inactive	inactive	–	–	inactive	inactive	inactive	inactive	inactive	inactive	inactive	inactive	–	–	–	–	–
CC(C)[C@H]1CC[C@@H](C)CC1=O	inactive	inactive	inactive	–	–	inactive	inactive	inactive	inactive	inactive	inactive	inactive	inactive	inactive	–	–	–	–	–	–
C[N+]1(C)[C@@H]2CC(OC(=O)[C@H](CO)c3ccccc3)C[C@H]1[C@@H]1O[C@@H]12 (stereo not given in full)	–	inactive	inactive	–	–	inactive	inactive	inactive	–	inactive	–	–	inactive	–	–	–	–	–	–	–
CCO[Si](OCC)(OCC)c1ccccc1	inactive	inactive	inactive	–	–	inactive	–	–	inactive	inactive	inactive	–	inactive	–	–	inactive	inactive	inactive	inactive	–
CC(=O)O[C@@]12CO[C@@H]1C[C@H](O)[C@@]1(C)C(=O)[C@H](O)C3=C(C)[C@@H](OC(=O)[C@H](O)[C@@H](NC(=O)OC(C)(C)C)c4ccccc4)C[C@@](O)([C@@H](OC(=O)c4ccccc4)[C@H]21)C3(C)C	0.0668 µM (active)	inactive	–	–	–	–	inactive	inactive	0.0477 µM (active)	inactive	inactive	inactive	inactive	inactive	–	–	–	–	–	–
COc1cc2c(cc1OC)-c1cc3ccc(OC)c(OC)c3c[n+]1CC2	–	inactive	inactive	–	–	–	–	inactive	49.4 µM (active)	inactive	inactive	–	inactive	inactive	–	34.7 µM (active)	inactive	24.6 µM (active)	inactive	–
COC(=O)C1=C(C)NC(C)=C(C(=O)OC(C)C)C1c1cccc2nonc12 (stereo not given)	–	inactive	inactive	inactive	–	inactive	–	inactive	19 µM (active)	inactive	–	inactive	inactive	–	–	inactive	inactive	–	inactive	inactive
c1ccc2sc(SN3CCOCC3)nc2c1	inactive	inactive	inactive	inactive	–	inactive	inactive	inactive	inactive	inactive	inactive	inactive	inactive	inactive	inactive	inactive	inactive	inactive	inactive	–
CCOC(=O)c1ccccc1	inactive	inactive	inactive	–	–	–	inactive	inactive	inactive	–	inactive	inactive	inactive	–	–	inactive	inactive	inactive	inactive	–
CC(C)COC(=O)c1ccc(N)cc1	inactive	inactive	inactive	inactive	–	inactive	inactive	inactive	inactive	inactive	inactive	inactive	inactive	–	inactive	inactive	–	inactive	–	–
CCCCCCCC1CCCC1=O (stereo not given)	inactive	inactive	inactive	–	–	inactive	inactive	inactive	inactive	inactive	inactive	inactive	inactive	inactive	–	–	–	–	–	–
CC(C)(N)C#N	inactive	inactive	inactive	–	–	–	inactive	inactive	inactive	–	inactive	inactive	inactive	inactive	inactive	inactive	inactive	inactive	inactive	–
CN1CCC(=C2c3ccccc3CCc3cccnc32)CC1	inactive	inactive	inactive	inactive	inactive	inactive	inactive	inactive	inactive	inactive	inactive	–	inactive	inactive	inactive	–	–	–	–	–
NO	inactive	inactive	inactive	–	–	inactive	inactive	inactive	inactive	inactive	inactive	inactive	inactive	inactive	–	–	–	–	–	–
C1CCC2=NCCCN2CC1	inactive	inactive	inactive	inactive	inactive	inactive	inactive	inactive	inactive	–	inactive	–	inactive	inactive	inactive	–	–	–	–	–
